SMN2 splice up: increases expression of the SMN2 splice variant; HEK293 SMN2-luciferase splicing reporter, luminescence, 30-36 h; Potency, µM (series often up to 46.1 µM), for inactives: at the highest dose activity change, positive = activation, most hits filed as activators; actives 2.8% (n = 210,000); note: % of control where 0% means no effect; nearly all actives have a fitted effect of over 55% in size
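HEK293 cells carry an SMN2 minigene-luciferase reporter in which exon 7 inclusion puts luciferase in frame. Cells were seeded at 2000 cells/well, attached for 10-12 hours, then exposed to compounds for 30-36 hours at 37C before ONE-Glo luminescence.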
Rab9 promoter act: Rab9 promoter activation | Potency, µM (doses to about 9.22 µM), inactives show at the highest dose activation, negative = inhibition, hits mostly activators | actives 2.8% (n = 320,000) | Huh7 Rab9 promoter-luciferase reporter, luminescence, 24 h; note: % of control where 0% means no effect; nearly all actives have a fitted effect of over 60% in size
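Huh7 cells stably carrying Rab9 promoter–luciferase reporter, plated 1500 cells/well, compound added after 2 h and incubated 24 h at 37 °C; luciferase luminescence then read after 10 min with detection reagent.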
ELG1 genotox: inducers of genotoxicity in HEK293T ELG1-luciferase cells; HEK293T ELG1-luciferase reporter, luminescence, 16 h; Potency, µM (doses to about 46 µM), for inactives: top-dose activity change, positive = activation, most hits filed as activators; AID 504466; actives 1.3% (n = 330,000); note: % of control where 0% means no effect; nearly all actives have a fitted effect of over 60% in size
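Reporter readout depends on ELG1 protein level, which increases with genetic stress. After 16 hr compound exposure at 37 °C, luciferase activity was quantified using ONE-Glo.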
ELG1 DNA repair: inhibitors of ELG1-dependent DNA repair in HEK293T cells | Potency, µM (top dose mostly 46.1 µM), without a hit: at the highest dose activity change, negative = inhibition, usual class: inhibitors | actives 2.3% (n = 330,000) | HEK293T ELG1-luciferase reporter, luminescence, 16 h; DNA damage induced by 5-fluorouridine; note: % is set by controls: 0 for no effect and ±100 for the full control effect; nearly all actives have a fitted effect of over 55% in size
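Luminescence from the luciferase reporter, measured 30 min after ONE-Glo reagent at room temperature, was the read-out. Beforehand, 2,000 cells per well were exposed for 16 hr at 37 °C to 5-fluorouridine together with compound or vehicle.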
FLuc counter: inhibits or activates purified firefly luciferase, miR-21 counter-screen. Potency, µM (titrated, usually from 57.5 µM), for inactives: top-dose activity change, negative = inhibition, most hits filed as inhibitors. P08659. purified FLuc, Km substrates, luminescence inhibition. actives 6.9% (n = 360,000);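 note: plate controls were vehicle for no effect and reference inhibitor for full effect; nearly all actives have a fitted effect of over 55% in size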
Target sequence (P08659 whole entry, looked up): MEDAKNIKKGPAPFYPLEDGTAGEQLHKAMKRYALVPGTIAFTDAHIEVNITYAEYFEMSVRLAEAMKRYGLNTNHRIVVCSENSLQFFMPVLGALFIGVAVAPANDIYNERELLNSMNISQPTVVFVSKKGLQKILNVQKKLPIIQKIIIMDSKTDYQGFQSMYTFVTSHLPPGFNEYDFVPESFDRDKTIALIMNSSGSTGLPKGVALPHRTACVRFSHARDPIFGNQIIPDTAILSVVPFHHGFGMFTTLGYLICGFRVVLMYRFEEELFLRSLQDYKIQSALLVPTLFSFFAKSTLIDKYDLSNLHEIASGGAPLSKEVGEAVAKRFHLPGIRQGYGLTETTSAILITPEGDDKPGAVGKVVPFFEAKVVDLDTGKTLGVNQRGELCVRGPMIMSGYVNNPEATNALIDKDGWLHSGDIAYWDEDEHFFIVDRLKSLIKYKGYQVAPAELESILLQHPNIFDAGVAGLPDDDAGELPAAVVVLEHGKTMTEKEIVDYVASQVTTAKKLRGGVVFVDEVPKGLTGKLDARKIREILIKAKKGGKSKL
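Purified P. pyralis luciferase (10nM final) with 10uM D-luciferin and 10uM ATP (Km levels) in 50mM Tris acetate pH 7.5, 10mM Mg acetate, 0.01% Tween-20, 0.05% BSA; qHTS 6-point titration, ~60 µM downward; luminescence read.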
NPC1 promoter act: activators of NPC1 promoter; Huh7 NPC1 promoter luciferase reporter, 24 h; Potency, µM (doses to about 9.22 µM), for the others: at the top dose activation, hits mostly activators; actives 2.4% (n = 320,000); note: % of control where 0% means no effect; nearly all actives have a fitted effect of over 60% in size
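In 1536-well qHTS, Huh7 cells harboring an NPC1 promoter–luciferase construct received compound for 24 h; activation was quantified by luminescence following luciferase reagent addition.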
Active calls of the source: *; ? = inconclusive; . = no result given; [ ] = remark or other dose. Most compounds without a hit are left out; they make up all but 9.2% or so of the library. Calls come from the whole dose curve; as a rule, active = well fitted curve in the direction sought with a large enough effect; inconclusive = small, poorly fitted or top-dose-only effect, or another doubt; inactive = no such curve, though single readings can be large; an effect the other way counts as inactive or inconclusive. Potency is the fitted concentration of half-maximal effect.

SMILES | SMN2 splice up | Rab9 promoter act | ELG1 genotox | ELG1 DNA repair | FLuc counter | NPC1 promoter act
COc1ccc(C2C(C#N)=C(N)Oc3cc4c(cc32)OCO4)cc1 (stereo unspecified) | 23% | 1% | -5% | ? | 0% | -1%
O=C(NC1=NCCS1)c1ccc(Cl)c(Cl)c1 | . | 0.63µM* | ? | ? | 4.8µM* | 0.63µM*
COc1cc(NC(=O)c2cc3nc(-c4ccccc4)cc(-c4ccccc4)n3n2)cc(OC)c1OC | -2% | -1% | -6% | 10µM* | 4% | -1%
CN(C)CCCN(C(=O)COc1ccc(Cl)cc1)c1nc2cc3c(cc2s1)OCO3 | . | 1% | 15% | 22% | 3% | 1%
Cc1ccc(CC(=O)Nc2ncc([N+](=O)[O-])s2)cc1 | 13µM* | ? | 18% | ? | 15µM* | ?
COc1cc(/C=N/Nc2ccc(C(=O)O)cc2)ccc1O | ? | ? | ? | ? | 1.9µM* | ?
CN(C)c1ccc(NC(=O)C(=O)NCCOc2ccccc2)cc1 | 9% | 15% | -3% | 22% | -2% | 1%
O=C(Nc1ccccc1Cl)N1CCCN(c2nc(-c3ccccc3)ns2)CC1 | . | -15% | -6% | ? | 2% | -5%
Cn1c2ccccc2c2ncn(CCC3=CCCCC3)c(=O)c21 | . | 4.5µM* | ? | ? | 17µM* | 28%
O=[N+]([O-])c1ccc(-c2nn(-c3ccccc3)cc2/C=N/n2c(-c3ccncc3)n[nH]c2=S)cc1 | . | 0% | 8% | ? | 0% | 1%
O=C(NC1CCCC1)C(c1ccccc1F)N(C(=O)c1csnn1)c1ccccc1 (stereo unspecified) | . | 0% | -4% | 1% | 0% | 1%
CCC(=O)c1ccc(N2CCCC2)c(F)c1 | 12% | 29% | 12% | ? | 17µM* | 9%
[N-]=[N+]=CC(=O)COC(=O)c1ccccc1 | -18%[9.22 µM] | . | . | . | . | .
CCOC(=O)c1c(C)oc2nc(C)nc(NCC3CCN(Cc4ccccc4C)CC3)c12 | . | . | . | . | 0% | .
Cc1cccc(N=C2NN=C(c3ccc4c(c3)OCCO4)CS2)c1 | -3% | 2.8µM* | ? | ? | 1.2µM* | 2.8µM*
O=C1NC[C@H](c2ccccc2)OC(=O)[C@H](Cc2ccc(F)cc2)CC/C=C/C[C@@H]1CC(=O)N(CCO)Cc1ccccc1 | . | . | -12% | 12µM* | . | .
CNc1nnc(-c2ccc(N(C)C)cc2)s1 | 2.8µM* | 0.45µM* | ? | ? | 2.1µM* | 0.56µM*
CCOC(=O)c1[nH]c(C)c(C(=O)Nc2ccc(F)cc2)c1C | 6% | -5% | 21% | ? | 3% | 1%
Cc1ccc(N=C2C(=O)Nc3ccc(C)c(Br)c32)cc1 | . | 0% | -3% | 14% | 12µM* | 2%
CCOC(=O)c1ccc(NC(=O)CCc2c(C)n(CC)c3cc(-c4ccccc4OC)nn3c2=O)cc1 | 10% | . | . | . | -2% | .
COc1ccc(-n2cnc3cc(N)ccc32)cc1 | 14µM* | 20% | ? | ? | ? | 26%
COc1ccc(-c2nc(CS(=O)CC(=O)NCc3ccc4c(c3)OCO4)c(C)o2)cc1OC (stereo unspecified) | . | 3% | -5% | 15µM* | -7% | 1%
COc1ccccc1-c1noc(-c2ccccc2C(=O)NCc2ccco2)n1 | -8% | -4% | -10% | ? | 19µM* | -4%
Cc1cccc2sc(NC(=O)C3CCCN(S(=O)(=O)c4cccc5nonc45)C3)nc12 (stereo unspecified) | 0% | 1% | -1% | ? | 2% | -19%
CCCOc1ccc(Oc2nc(NC)nc(N3CCOCC3)n2)nn1 | 12% | . | . | . | -6% | .
COc1ccccc1/C=N/N1C(=O)C(CC(=O)Nc2ccc([N+](=O)[O-])cc2OC)SC1=Nc1cccc(C)c1C (stereo unspecified) | -15% | -21% | -7% | 5.8µM* | 0% | -13%
COc1cccc(NC(=O)CSc2ncc(S(=O)(=O)c3ccc(C)c(C)c3)c(=O)[nH]2)c1 | -1% | . | . | . | ? | .
